This excerpt belongs to a sample that is enriched for hits.
CendR NRP1 mod: alters CendR peptide binding to human NRP-1. FAM-RPARPAR peptide binding to NRP-1, fluorescence polarization. inhibition, % at 25 µM. hit rate 0.85% among 360,000. AID 602438. O14786;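 active means inhibition or corrected inhibition above about 18%, plus a signal ratio from 0.5 to 1.5, limit read from the data, passing the limit was not always enough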
PDI inh: inhibitors of human protein disulfide isomerase; AID 588391; PDI insulin aggregation turbidity, A650, 90 min; P07237; hit rate 0.052% among 350,000; inhibition, % at 10 µM;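 active means mean inhibition across replicates of 30% or more, whatever share of single replicates reach that level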
Target sequence (P07237 whole entry, looked up): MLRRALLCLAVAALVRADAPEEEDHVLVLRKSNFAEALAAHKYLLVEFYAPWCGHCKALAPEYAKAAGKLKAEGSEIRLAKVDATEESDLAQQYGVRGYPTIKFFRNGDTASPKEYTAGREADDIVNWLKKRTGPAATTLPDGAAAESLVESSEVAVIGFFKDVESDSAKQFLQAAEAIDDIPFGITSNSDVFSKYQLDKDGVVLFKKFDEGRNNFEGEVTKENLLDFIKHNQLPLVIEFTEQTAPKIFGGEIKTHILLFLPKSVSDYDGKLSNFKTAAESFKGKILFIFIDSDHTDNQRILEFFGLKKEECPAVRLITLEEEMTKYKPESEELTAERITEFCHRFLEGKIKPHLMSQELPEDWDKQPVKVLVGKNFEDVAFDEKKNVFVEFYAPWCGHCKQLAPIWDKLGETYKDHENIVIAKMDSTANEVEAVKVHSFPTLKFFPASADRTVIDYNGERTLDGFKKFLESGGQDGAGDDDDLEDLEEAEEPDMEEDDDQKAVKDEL
ARNT TACC3 PPI: ARNT/TACC3 interaction disruption; Q9Y6A5; AlphaScreen His-ARNT PAS-B/GST-TACC3 binding, luminescence; TACC3 fragment carries E629A point mutation; inhibition, % at 9.99 µM; hit rate 0.66% among 390,000; AID 623870;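 active means mean inhibition of replicates at least 50% and at least half of replicates each reaching 50%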;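 further: 0% = complete ARNT plus TACC3 wells and 100% = ARNT alone without TACC3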
ALR inh: blocks human ALR sulfhydryl oxidase activity; P55789; purified ALR, DTT oxidation, H2O2 HRP-luminol luminescence; inhibition, % (test concentration not listed); hit rate 3.8% among 290,000; AID 485317;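 active means mean replicate inhibition above about 79%, with every replicate also reaching it, limit read from the data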
Target sequence (P55789 whole entry, looked up): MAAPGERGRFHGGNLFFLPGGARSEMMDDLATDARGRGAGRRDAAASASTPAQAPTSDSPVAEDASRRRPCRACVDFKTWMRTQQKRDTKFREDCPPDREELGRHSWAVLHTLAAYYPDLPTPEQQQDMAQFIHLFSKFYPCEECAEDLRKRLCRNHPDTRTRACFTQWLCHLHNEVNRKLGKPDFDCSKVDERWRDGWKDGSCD
ERp5 inh: ERp5 (human) disulfide isomerase inhibition; inhibition, % at 9.99 µM; hit rate 0.05% among 350,000; Q15084; ERp5 insulin aggregation, absorbance 650 nm, 90 min;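 active means mean replicate inhibition above about 25%, with every replicate also reaching it, limit read from the data, passing the limit was not always enough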
PglD inh: blocks C. jejuni PglD acetyltransferase activity; inhibition, % at 12.5 µM; purified PglD enzyme, DTNB colorimetric CoA detection; hit rate 0.098% among 360,000; in the data active means inhibition above about 16%, passing the limit was not always enough
ARNT Alpha ctr-1: counter-screen for ARNT/TACC3 inhibitors: AlphaScreen artifacts | shares compounds with ARNT TACC3 PPI | His-ARNT PASB-GST AlphaScreen artifact counter-screen, luminescence | AC50, µM (highest dose often 68 µM), for the others: top-dose activity change, negative = signal decrease | hit rate 50% among 1,200 | AID 651705;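 active means every separate test run was called active for a drop in luminescence, with AC50 within twice the top valid dose, actives reach about 71 µM in these data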
ARNT Alpha ctr-2: counter-screen for ARNT-TACC3 inhibitors: AlphaScreen artifacts. shares compounds with ARNT TACC3 PPI. Dual-tagged His-ARNT PASB-GST AlphaScreen artifact counter-screen. AC50, µM. hit rate 70% among 45. AID 720564;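 active means luminescence drop, with half-maximal potency fitted within twice the sample's top valid dose, cut at about 70 µM in these data; inactive means the rest, including signal moving the wrong way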
The depositor's hits bear a star; ? = inconclusive; · = no result shown.

SMILES	CendR NRP1 mod	PDI inh	ARNT TACC3 PPI	ALR inh	ERp5 inh	PglD inh	ARNT Alpha ctr-1	others
CC1CCN(S(=O)(=O)c2ccc(C(=O)Nc3nnc(-c4ccco4)o3)cc2)CC1	-16.6	2.2	30.6	8.5	4.6	1.9	·	ARNT Alpha ctr-2=>136
Cc1noc(C)c1S(=O)(=O)Nc1cccc2c1O[C@H](CN(C)Cc1ccncc1)[C@H](C)CN([C@@H](C)CO)C2=O	·	·	1.2	·	3.5	0.8	·
Cc1cc(=O)[nH]c(-n2ncc(C#N)c2N)n1	12.5	1.2	56.2*	-3.2	0.7	15.1	-13.4%
O=S1(=O)N=C(N/N=C/c2ccccn2)c2ccccc21	-7.9	2.7	59.2*	4.8	·	·	23.6µM*
COc1cc(/C=N/N(CCO)C2=NS(=O)(=O)c3ccccc32)cc(OC)c1OC	-25.1	2.2	41.2*	-8.4	2.1	0.8	-40.3%
Cn1ccnc1-c1nc2ccccc2[nH]c1=O	-0.7	-11.2	71.4*	-5.7	1.0	0.2	-11.5%
COc1ccc(-c2csc(Nc3ccc(S(=O)(=O)Nc4cc(OC)nc(OC)n4)cc3)n2)cc1	-9.8	9.5	3.9	20.7	·	-3.7	·
O=C(CC1CC1)N1CC(=O)N2[C@H](CO)[C@H](c3ccc(C#Cc4ccccc4)cc3)[C@@H]2C1	·	·	·	·	-8.0	·	·
COc1cc(C2C(C#N)=C(N)Oc3n[nH]c(C)c32)ccc1OC(=O)c1ccccc1 (centres undefined)	1.8	7.1	60.3*	5.4	·	-6.0	-26.4%
C[C@@H](Nc1nc(-c2ccccn2)nnc1-c1ccccc1)C1CCCCC1	·	·	·	·	·	·	4.26µM*
Cc1ncc(CO)c(/C=N/N=C/c2ccccc2O)c1O	2.8	-6.8	-4.9	-1.9	·	·	·
Cc1ccccc1OCC(=O)Nc1cccc(C(=O)O)c1	-3.9	1.2	-51.4	·	4.5	·	·
O=C(N[C@@H]1CC[C@@H](CCn2cc(-c3ccccn3)nn2)O[C@H]1CO)c1cccnc1	·	·	70.9*	·	1.0	9.2	36.6µM*
COc1ccc(-c2ccc([C@@H]3[C@@H](CO)N4C(=O)CN(Cc5ccc(F)cc5)C[C@@H]34)cc2)cc1	·	·	·	·	1.8	·	·
C[C@H]1CN([C@@H](C)CO)C(=O)c2cccc(NC(=O)C3CCCCC3)c2O[C@@H]1CN(C)Cc1ccc(Cl)c(Cl)c1	·	·	9.6	·	1.7	-0.6	·
C[C@@H]1CN([C@@H](C)CO)C(=O)c2cc(NC(=O)Cc3ccccc3)ccc2O[C@@H](C)CCCCO[C@H]1CN(C)Cc1ccc(C(F)(F)F)cc1	·	·	-2.5	·	·	6.3	·
C[C@@H](C(=O)Nc1nc(-c2ccccn2)cs1)N1C(=O)C2CCCCC2C1=O (some centres undefined)	-9.1	20.5	63.2*	5.5	·	-5.0	21.4µM*
C[C@H]1CN([C@@H](C)CO)C(=O)c2cccc(NC(=O)C3CC3)c2O[C@@H]1CN(C)Cc1ccc(Oc2ccccc2)cc1	·	·	7.1	·	-7.1	-2.1	·
O=c1cc(-c2ccc(O)cc2)oc2cc(O)c(C3OC(CO)C(O)C(O)C3O)c(O)c12 (centres undefined)	-10.3	·	6.4	?	-3.7	-2.8	·
O=C(N[C@@H]1CC[C@@H](CCn2cc(-c3ccccn3)nn2)O[C@@H]1CO)c1cccnc1	·	·	80.8*	·	2.3	-2.3	44.1µM*
CC(C)Oc1ccc(CNC(=S)N/N=C/c2cccnc2)cc1	9.4	1.4	-0.1	18.1	·	-6.3	·
O=C(CSc1n[nH]c(=O)[nH]c1=O)N/N=C/c1ccccc1O	-16.2	8.4	52.5*	·	·	·	-26.5%
Cc1ccc(S(=O)(=O)Cn2nnnc2C(c2ccccc2)N2CCN(c3ccccc3)CC2)cc1 (centres undefined)	-4.1	11.3	58.4*	9.5	·	6.6	-32.9%
c1ccc(-c2cnc(Nc3nc(-c4ccccn4)nnc3-c3ccccc3)s2)cc1	·	·	·	·	·	·	2.59µM*
CN(C)C(=O)c1ccc(-c2cccc(-c3nc(C(=O)NC4CCCC4)cc4c3[C@H](CCO)N([S@@](=O)C(C)(C)C)C4)c2)cc1	·	·	8.8	·	-3.4	-2.8	·
SMILES	CendR NRP1 mod	PDI inh	ARNT TACC3 PPI	ALR inh	ERp5 inh	PglD inh	ARNT Alpha ctr-1	others
Cc1ccc(CN2CCN(/N=C/c3ccccc3)CC2)cc1	2.5	-4.6	6.7	-1.0	1.5	·	·
CN(CC(=O)Nc1ccc(N2CCOCC2)cc1)CC(=O)Nc1ccc(N2CCOCC2)cc1	-1.1	5.7	-3.7	42.4	-0.8	·	·
CN(C)C(=O)c1ccc(-c2ccc3c(c2)[C@@H]2[C@@H](CCN2Cc2cncnc2)[C@@H](CO)N3)cc1	·	·	26.3	·	·	-0.8	·
O=[N+]([O-])c1cccc(-c2n[nH]c(=S)n2Cc2ccccc2)c1	6.0	3.1	-0.7	?	·	·	·
C[C@@H]1CN([C@H](C)CO)C(=O)c2cc(NC(=O)Cn3cnnn3)ccc2O[C@H]1CN(C)C(=O)Nc1cccc2ccccc12	·	·	-0.2	·	-9.0	4.2	·
O=C(Cc1ccccc1)Nc1nnc(-c2ccco2)o1	5.8	-7.1	65.5*	·	2.6	·	-19.2%
C[C@H](CO)N1C[C@H](C)[C@H](CN(C)Cc2ccc(Oc3ccccc3)cc2)Oc2ccc(NC(=O)CCN3CCOCC3)cc2CC1=O	·	·	9.3	·	-0.2	0.2	·
C[C@H]1CN([C@@H](C)CO)C(=O)c2cc(-c3ccncc3)cnc2O[C@H]1CN(C)C(=O)c1ccc(F)cc1	·	·	-2.4	·	-5.2	-3.5	·
C[C@H](Nc1nc(-c2ccccn2)nnc1-c1ccccc1)C1CCCCC1	·	·	·	·	·	·	2.56µM*
COc1ccc(Nc2nc(N)nc(CN(C)C3CCCCC3)n2)cc1	-3.0	4.0	55.7*	-22.9	·	7.5	-9.7%
COc1cccc(/C=N/Nc2ccc([N+](=O)[O-])cc2)c1O	-24.3	9.7	-2.5	·	0.7	-8.1	·
O=c1oc2ccccc2c(O)c1C=NCc1ccccn1	-4.0	-2.2	57.5*	-4.2	·	-3.6	1.3%
O=C(C[C@H]1C=C[C@@H](NC(=O)C2CC2)[C@@H](CO)O1)Nc1ccccc1	·	·	1.5	·	-0.2	-0.3	·
c1ccc(CN2CCN(CCCNc3ccc4nnc(-c5ccccc5)n4n3)CC2)cc1	4.2	0.8	56.7*	10.3	·	3.3	70.9µM*
CN(C)C(=O)CSc1cccc2cccnc12	-0.1	-3.7	60.4*	-7.8	·	0.3	15µM*
CCN(CC)c1ccc(C(=C2C=CC(=[N+](CC)CC)C=C2)c2ccc(N(CC)CC)cc2)cc1	30.2*	15.3	50.3*	·	4.3	4.8	0.703µM*
COCCC(=O)N1CCc2c([nH]c3ccccc23)C1C(C)(C)C (centres undefined)	9.2	2.3	-7.0	33.6	9.7	-1.8	·
Cc1cccc(Oc2nc(-c3ccccn3)nc3ccccc23)c1	-14.9	3.2	64.7*	1.7	0.9	3.1	-17.8%
CSc1ccc(-c2nnc(NC(=O)c3ccc(S(=O)(=O)N4CCC(C)CC4)cc3)o2)cc1	·	·	·	·	·	·	·	ARNT Alpha ctr-2=59.1*
CO[C@H](CN(C)C(=O)c1cnccn1)[C@@H](C)CN([C@H](C)CO)S(=O)(=O)c1ccc(Cl)cc1	·	·	0.8	·	-3.3	-0.2	·
